PubChem BioAssay AID1159580 (chemical genetic matrix, 2015)
Out of some 5,500 compounds screened, about 2,000 (36%) were called active. Another 18% or so got no clear call; they are omitted. Cut-off read from the data, not from the text of the source: active = normalized growth mostly below about 0.91 (no sharp cut-off); inconclusive = no clear call, values can overlap the other calls; inactive = mostly above about 0.92. The list shows a part of the results.

Assay: chemical genetic growth profiling, strain panel (AID 1159580);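 note: tested at 20 µM; growth read once vehicle control cultures reached saturation at 30 °C; 1 = growth at the plate median or of vehicle wells; lower values mean less growth of the strain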
Conditions: S. cerevisiae deletion strains, growth OD

Measured: normalized growth

CC(=O)O[C@@H]1CC[C@]2(C)C3CC[C@]4(C)C(=O)CCC4C3CC[C@H]2C1 (stereo partly specified)
active: locus YBR009C, strain hhf1, active compounds read low 0.866 | locus YDL035C, strain GPR1, active compounds read low 0.85 | locus YDR162C, strain NBP2, active compounds read low 0.661 | locus YDR502C, strain sam2, active compounds read low 0.883 | locus YGR135W, strain pre9, active compounds read low 0.876 | locus YIL066C, strain RNR3, active compounds read low 0.852 | locus YLR262C, strain YPT6 (second series), active compounds read low 0.725 | locus YLR320W, strain mms22, active compounds read low 0.868 | locus YML032C, strain rad52, active compounds read low 0.885 | locus YMR205C, strain PFK2, active compounds read low 0.867 | locus YNL307C, strain MCK1, active compounds read low 0.848 | locus YNR052C, strain pop2, active compounds read low 0.877 | locus YOL147C, strain pex11, active compounds read low 0.865 | locus YOR001W, strain rrp6, active compounds read low 0.891 | locus YOR184W, strain ser1, active compounds read low 0.713 | locus YOR270C, strain vph1, active compounds read low 0.72
inactive: locus YAL021C, strain ccr4, active compounds read low 0.944 | locus YAL026C, strain drs2, active compounds read low 0.967 | locus YAL030W, strain snc1, active compounds read low 1.01 | locus YBL061C, strain skt5, active compounds read low 0.988 | locus YBR021W, strain FUR4, active compounds read low 0.861 | locus YBR023C, strain chs3, active compounds read low 0.98 | locus YBR171W, strain sec66, active compounds read low 0.97 | locus YBR229C, strain ROT2, active compounds read low 0.934 | locus YBR231C, strain swc5, active compounds read low 1.01 | locus YBR279W, strain paf1, active compounds read low 1 | locus YCL011C, strain gbp2, active compounds read low 0.973 | locus YCL016C, strain dcc1, active compounds read low 1.02 | locus YCL029C, strain bik1, active compounds read low 0.987 | locus YCL061C, strain MRC1, active compounds read low 0.979 | locus YCL069W, strain vba3, active compounds read low 0.96 | locus YCR088W, strain abp1, active compounds read low 0.984 | locus YDL005C, strain med2, active compounds read low 1 | locus YDL040C, strain nat1, active compounds read low 0.982 | locus YDL074C, strain BRE1, active compounds read low 0.867 | locus YDL101C, strain DUN1, active compounds read low 0.964 | locus YDL185W, strain tfp1, active compounds read low 0.981 | locus YDL192W, strain arf1, active compounds read low 0.937 | locus YDR001C, strain nth1, active compounds read low 0.997 | locus YDR069C, strain doa4, active compounds read low 0.969 | locus YDR101C, strain arx1, active compounds read low 0.995 | locus YDR137W, strain rgp1, active compounds read low 0.876 | locus YDR150W, strain NUM1, active compounds read low 0.992 | locus YDR159W, strain sac3, active compounds read low 0.931 | locus YDR195W, strain ref2 1.07 | locus YDR297W, strain sur2, active compounds read low 1.01 | locus YDR318W, strain mcm21, active compounds read low 0.942 | locus YDR334W, strain swr1, active compounds read low 0.972 | locus YDR335W, strain msn5, active compounds read low 0.995 | locus YDR388W, active compounds read low 0.939 | locus YDR392W, strain spt3, active compounds read low 0.929 | locus YEL003W, strain gim4, active compounds read low 0.965 | locus YEL037C, strain rad23, active compounds read low 0.985 | locus YEL061C, strain CIN8 (second series), active compounds read low 0.988 | locus YEL061C, strain CIN8, active compounds read low 0.983 | locus YER015W, strain faa2, active compounds read low 0.996 | locus YER016W, strain bim1, active compounds read low 1.03 | locus YER110C, active compounds read low 0.996 | locus YER111C, strain swi4, active compounds read low 0.986 | locus YER155C, strain BEM2 (second series), active compounds read low 0.992 | locus YER155C, strain BEM2, active compounds read low 1.01 | locus YER167W, strain BCK2, active compounds read low 0.947 | locus YFR010W, strain ubp6, active compounds read low 0.972 | locus YGL078C, strain dbp3, active compounds read low 0.948 | locus YGL086W, strain mad1, active compounds read low 0.987 | locus YGL167C, strain pmr1, active compounds read low 0.999 | locus YGL173C, strain kem1, active compounds read low 0.953 | locus YGL227W, strain vid30, active compounds read low 0.989 | locus YGL240W, strain doc1, active compounds read low 0.985 | locus YGL248W, strain PDE1, active compounds read low 0.959 | locus YGL253W, strain hxk2, active compounds read low 0.966 | locus YGR252W, strain gcn5, active compounds read low 0.83 | locus YHR013C, strain ard1, active compounds read low 1.05 | locus YHR027C, strain rpn1, active compounds read low 0.977 | locus YHR030C, strain SLT2, active compounds read low 0.999 | locus YHR079C, strain IRE1 (second series), active compounds read low 0.987 | locus YHR094C, strain hxt1, active compounds read low 0.978 | locus YHR129C, strain ARP1, active compounds read low 0.974 | locus YHR142W, strain chs7, active compounds read low 0.943 | locus YHR200W, strain rpn10, active compounds read low 0.978 | locus YIL073C, strain SPO22, active compounds read low 0.872 | locus YIL125W, strain kgd1, active compounds read low 0.981 | locus YIR030C, strain dcg1, active compounds read low 0.967 | locus YJL092W, strain hpr5, active compounds read low 0.986 | locus YJL095W, strain BCK1 (second series), active compounds read low 0.949 | locus YJL095W, strain BCK1, active compounds read low 0.828 | locus YJL115W, strain asf1, active compounds read low 0.991 | locus YJL129C, strain trk1, active compounds read low 0.942 | locus YJL134W, strain LCB3, active compounds read low 0.951 | locus YJL154C, strain vps35, active compounds read low 0.988 | locus YJL164C, strain tpk1, active compounds read low 0.949 | locus YJL166W, strain qcr8, active compounds read low 0.922 | locus YJL168C, strain set2, active compounds read low 0.995 | locus YJL187C, strain SWE1 (second series), active compounds read low 0.955 | locus YJR043C, strain POL32, active compounds read low 0.962 | locus YJR075W, strain HOC1, active compounds read low 0.982 | locus YKL009W, strain mrt4, active compounds read low 0.941 | locus YKL068W, active compounds read low 0.979 | locus YKL085W, strain MDH1 (second series), active compounds read low 0.954 | locus YKL085W, strain MDH1, active compounds read low 0.954 | locus YKL160W, strain elf1, active compounds read low 1.03 | locus YKL190W, strain CNB1, active compounds read low 0.973 | locus YKR001C, strain vps1, active compounds read low 0.984 | locus YKR026C, strain gcn3, active compounds read low 0.982 | locus YKR091W, strain srl3, active compounds read low 0.989 | locus YLL001W, strain dnm1, active compounds read low 0.974 | locus YLL026W, active compounds read low 0.999 | locus YLL041C, strain sdh2, active compounds read low 0.986 | locus YLR027C, strain aat2, active compounds read low 0.962 | locus YLR039C, strain RIC1, active compounds read low 0.772 | locus YLR058C, strain SHM2, active compounds read low 0.96 | locus YLR102C, strain apc9, active compounds read low 0.991 | locus YLR221C, strain rsa3, active compounds read low 0.91 | locus YLR258W, strain gsy2, active compounds read low 0.974 | locus YLR262C, strain YPT6, active compounds read low 0.672 | locus YLR268W, strain sec22, active compounds read low 0.979 | locus YLR330W, strain CHS5, active compounds read low 0.933 | locus YLR342W, strain FKS1 (second series), active compounds read low 0.804 | locus YLR342W, strain FKS1, active compounds read low 0.962 | locus YLR357W, strain rsc2, active compounds read low 1.02 | locus YLR370C, strain arc18, active compounds read low 1.02 | locus YLR371W, strain rom2, active compounds read low 0.992 | locus YLR384C, strain iki3, active compounds read low 1.02 | locus YLR418C, strain cdc73, active compounds read low 0.843 | locus YML016C, strain PPZ1, active compounds read low 0.969 | locus YML120C, strain ndi1, active compounds read low 0.943 | locus YML124C, strain tub3, active compounds read low 1 | locus YMR058W, strain fet3, active compounds read low 0.95 | locus YMR078C, strain ctf18, active compounds read low 1 | locus YMR125W, strain sto1, active compounds read low 1 | locus YMR129W, active compounds read low 1 | locus YMR223W, strain ubp8, active compounds read low 0.916 | locus YMR231W, strain pep5, active compounds read low 0.993 | locus YMR307W, strain GAS1, active compounds read low 0.797 | locus YNL067W, strain RPL9B, active compounds read low 1 | locus YNL071W, strain lat1, active compounds read low 0.949 | locus YNL209W, strain ssb2, active compounds read low 0.989 | locus YNL233W, strain BNI4, active compounds read low 0.941 | locus YNL248C, strain rpa49, active compounds read low 0.963 | locus YNL250W, strain rad50, active compounds read low 0.963 | locus YNL271C, strain bni1, active compounds read low 0.979 | locus YNL298W, strain CLA4, active compounds read low 0.913 | locus YNL322C, strain KRE1 (second series), active compounds read low 1.02 | locus YNR049C, strain mso1, active compounds read low 1.01 | locus YOL012C, strain htz1 1.51 | locus YOR061W, strain CKA2, active compounds read low 0.942 | locus YOR069W, strain VPS5, active compounds read low 0.977 | locus YOR070C, strain gyp1, active compounds read low 1 | locus YOR080W, strain dia2, active compounds read low 1.01 | locus YOR083W, strain WHI5, active compounds read low 0.975 | locus YOR106W, strain vam3, active compounds read low 0.978 | locus YOR136W, strain idh2, active compounds read low 0.998 | locus YOR144C, strain elg1, active compounds read low 1 | locus YOR265W, strain rbl2, active compounds read low 0.983 | locus YOR290C, strain snf2, active compounds read low 0.958 | locus YOR316C, strain cot1, active compounds read low 0.986 | locus YPL051W, strain arl3, active compounds read low 1 | locus YPL078C, strain atp4, active compounds read low 0.964 | locus YPL106C, strain sse1, active compounds read low 1.03 | locus YPL240C, strain hsp82, active compounds read low 0.99 | locus YPL241C, strain CIN2, active compounds read low 0.985 | locus YPR119W, strain clb2, active compounds read low 0.994 | locus YPR141C, strain kar3, active compounds read low 0.991 | locus YPR163C, strain tif3, active compounds read low 0.981 | locus YPR167C, strain met16, active compounds read low 0.942 | strain wtn01, active compounds read low 1.01
